In the supplement of paper PMC3334620:
The full ranking holds about 33,000 sequences; the median of “E-score (-0.5 to 0.5)” is about -0.035, and the highest 2% start at about 0.35. Shown is part of a subset that was picked to be rich in the highest values.

molecular target: T1, Pdr3 (UniProt P33200); test: PBM E-score (8-mer binding enrichment) (E-score (-0.5 to 0.5)); higher = stronger / more preferred TF binding; details: protein concentration: 200 nM; construct: GST-full length
T1 sequence: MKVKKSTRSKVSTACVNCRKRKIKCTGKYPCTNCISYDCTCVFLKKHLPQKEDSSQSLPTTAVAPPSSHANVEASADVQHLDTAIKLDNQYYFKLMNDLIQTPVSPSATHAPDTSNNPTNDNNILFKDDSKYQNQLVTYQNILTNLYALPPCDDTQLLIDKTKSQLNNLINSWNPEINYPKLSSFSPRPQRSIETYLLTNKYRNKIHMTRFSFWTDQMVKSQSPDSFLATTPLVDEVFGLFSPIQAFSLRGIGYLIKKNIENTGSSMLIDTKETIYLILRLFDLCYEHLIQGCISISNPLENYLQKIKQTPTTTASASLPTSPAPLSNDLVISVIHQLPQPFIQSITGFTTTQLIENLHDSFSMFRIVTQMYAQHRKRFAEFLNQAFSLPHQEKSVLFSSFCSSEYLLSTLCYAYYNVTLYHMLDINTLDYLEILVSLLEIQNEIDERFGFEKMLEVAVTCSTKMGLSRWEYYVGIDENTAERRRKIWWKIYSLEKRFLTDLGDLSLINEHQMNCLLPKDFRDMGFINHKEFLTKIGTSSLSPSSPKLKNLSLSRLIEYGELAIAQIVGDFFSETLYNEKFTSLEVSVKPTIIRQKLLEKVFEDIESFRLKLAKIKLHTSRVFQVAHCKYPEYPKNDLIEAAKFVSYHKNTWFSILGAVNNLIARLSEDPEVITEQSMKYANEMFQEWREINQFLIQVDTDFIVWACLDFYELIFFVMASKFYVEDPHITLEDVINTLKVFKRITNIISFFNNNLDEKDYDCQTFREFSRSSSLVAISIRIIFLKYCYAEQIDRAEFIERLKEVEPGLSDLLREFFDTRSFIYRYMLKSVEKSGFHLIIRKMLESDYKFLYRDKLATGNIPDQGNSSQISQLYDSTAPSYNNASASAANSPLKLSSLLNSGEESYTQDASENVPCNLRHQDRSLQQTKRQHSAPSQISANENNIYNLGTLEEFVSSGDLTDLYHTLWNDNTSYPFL
Description: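 Universal 'all 10-mer' protein binding microarrays (Agilent AMADID 015681) probed with GST-tagged S. cerevisiae TFs (full-length or DBD) made by in vitro transcription/translation (PURExpress), about 100-200 nM. Bound TF was detected with fluorescent anti-GST. Each ungapped 8-mer (which stands for itself and its reverse complement) is scored by the PBM enrichment score (E-score), a modified Wilcoxon-Mann-Whitney statistic from -0.5 to +0.5, computed with the Universal PBM Analysis Suite. Scale: above 0.35 generally sequence-specific binding.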

Sequence	PBM E-score
AGATCGGC	0.134
ATCATTCC	0.281
AGGTCTAA	-0.0213
CCTCGGCG	0.376
AGACGGGC	0.0159
AATATTCG	0.0118
CGAGTCGC	-0.0735
CCGGAAAA	0.44
CATTTCCA	-0.0296
TGGAGTAA	-0.0368
GTGCGACA	-0.0394
GTGAAAGA	-0.0383
CCGGACAA	0.329
GGACCGCA	0.243
CTCCCCGC	0.34
CTTCGACC	0.054
CTCCTCAA	-0.152
CAACGGAG	0.307
CGGAACCG	0.482
TCGACCGA	0.0776
CGGACGAC	0.196
GCCGGGCC	0.12
CCTACTCC	-0.0705
GTTCCGCA	0.462
CGGCAGCA	0.109
CAATCCGC	0.265

Sequence	PBM E-score
AATGCCGG	0.308
CAGCTTAC	-0.193
ACTTTCCC	0.0862
CCCGGCCC	0.247
GACAGAAC	0.0194
ATTCCGTC	0.42
AAGGAACG	0.00917
ATCCCGAC	0.331
GCACGGAC	0.356
CTCCGCGA	0.258
AGTTCCGC	0.467
ATAAGGTG	-0.0163
CGCCGGCC	0.32
CGTTCGGC	0.171
ATATTCCC	0.266
CTGCAGGC	-0.094
ACCGCGGT	0.4
CACGGAAC	0.483
GATACGAA	0.033
GCCCGGAC	0.282
AGGAAAAG	0.0387
CCTGGCCA	-0.107
ACATTCCA	-0.0365
CACCCGCG	0.42
GTAGCGTA	-0.0161
ACGTCGGA	0.175

Sequence	PBM E-score
AGGAAACA	-0.0166
CAACCGGA	0.379
TGGATACA	-0.189
CACGTGGA	-0.0333
AATTCCGG	0.449
CCGGAGCC	0.403
CACCGCGA	0.032
ACGCGGTC	0.181
CGATAGGC	-0.216
CCCGGCCG	0.357
AGTCCGGA	0.422
TGACGGCA	0.135
ACCCCGGA	0.352
ATACTCCC	0.127
GAGTGCTA	-0.0621
CCCCGAAC	0.129
CCGGCCCA	-0.0155
CTCTTTCA	-0.137
CAAACGGA	0.37
ATGCCAGC	-0.22
AACAGGGT	-0.0562
CCTATCCC	0.188
GAAGGAAA	-0.00233
CCGCCCGC	0.241
AGATAGGC	-0.16
ACATCCGT	0.216

Sequence	PBM E-score
CTGTCGCC	0.0223
CGAATCCA	0.0811
ATCCGTTA	0.364
GGGGTCAA	-0.0321
CGGAACAC	0.483
ATTTCCGG	0.456
CGACCGAA	0.0221
ACCTAAAG	-0.12
GATTTCCC	0.143
CTACAGCC	-0.129
AGACGGAT	0.249
TGGAACCA	0.188
TAACCGGA	0.308
CATTCCTA	-0.14
ACCGCGCC	0.128
CCCGGCGA	0.296
AGCACGAG	0.0609
ACATCCGG	0.378
AATTCCTC	0.0037
CGGGAAAA	0.221
CACCTGCA	-0.142
GCGGCCGA	0.222
CCCTGACA	-0.222
ACCGGGAT	0.357
AGTTGCCG	0.196
AATCAACA	0.115

Sequence	PBM E-score
GCAGCAAA	-0.103
GATGAAAC	0.0428
GGACCGGA	0.382
ATTTGCAG	-0.0031
GATTCCAC	0.19
CTCCCGGC	0.368
AAAAGAGT	-0.208
AATCCGGT	0.294
GATCTGCA	-0.0215
GGCAAACC	-0.147
GGTCGGAC	0.15
AAGGCTTG	-0.0886
AGCATACC	-0.0406
CAGGTGGC	-0.197
ATACTCCA	-0.0793
ACCCTCAA	-0.158
AAAAGTTG	0.00957
CTCATTCA	-0.0959
AATCTCTG	-0.185
ACACTCCG	0.204
CGCGGAGC	0.445
ACGGAGAA	0.265
AAACATGT	0.00604
AGGAGGCA	-0.127
GGAGCACA	0.0257
ACTCCGGC	0.315

Sequence	PBM E-score
CATCCCGA	0.352
GTTGATCA	0.0338
CATCCCCC	0.0287
GGCTAAGA	-0.0826
CCGTGGAC	0.274
TAGCCGGA	0.372
CCCGCGCG	0.382
CCGGACCG	0.378
AAATATAT	0.19
GCGCCGTA	0.251
GTAACCCA	0.0499
AAGGAACT	0.0764
AGAAAGTG	-0.177
ACGGCCTA	0.131
AGGAAGCC	-0.0295
GAGGCGAA	0.0545
CCGGGTAA	0.397
GGGGGAGA	-0.00585
CTTTCCGC	0.384
ATCCCGGC	0.419
ATTCGGAG	0.2
CCGGAGAG	0.363
GATAGTGC	-0.0798
CCGCTAGG	0.0934
GCTCGGAA	0.413
CTCGGACA	0.285

Sequence	PBM E-score
CCAGGTTA	-0.0429
CTAGCATC	-0.172
ACCCTCCC	0.299
ACGGATCG	0.236
AAAACTTC	-0.029
CGCCTTGC	-0.0202
AAGGTCAC	-0.213
ACACCTCT	-0.0108
ATTCCGCG	0.479
ATCCGGCG	0.323
CGTGCGCA	-0.111
AGGGACCG	-0.128
CGGGTTCA	0.304
AGCCATCA	-0.0552
ATCCCGTA	0.242
ACGGAACG	0.48
GCGGGGCA	0.129
ATCGGACC	0.313
CTTTCCCC	0.117
ATGCACAA	-0.0898
AGTTCCAC	-0.00065
GTCCCGGA	0.394
